Laboratory results reported in PubChem BioAssay.
Where “and” joins values, the source holds several entries; their conditions need not be identical. Identical values can stand only once. Calls of active or inactive are those of the source.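 How the source made its calls, unless noted: active means compounds whose cell count with miR-34 switched on is under 0.7 times the count with it off; inactive means the rest.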

Biological target: 6-phosphogluconate dehydrogenase, decarboxylating (Homo sapiens) (UniProt P52209)
Sequence (P52209 whole entry, looked up): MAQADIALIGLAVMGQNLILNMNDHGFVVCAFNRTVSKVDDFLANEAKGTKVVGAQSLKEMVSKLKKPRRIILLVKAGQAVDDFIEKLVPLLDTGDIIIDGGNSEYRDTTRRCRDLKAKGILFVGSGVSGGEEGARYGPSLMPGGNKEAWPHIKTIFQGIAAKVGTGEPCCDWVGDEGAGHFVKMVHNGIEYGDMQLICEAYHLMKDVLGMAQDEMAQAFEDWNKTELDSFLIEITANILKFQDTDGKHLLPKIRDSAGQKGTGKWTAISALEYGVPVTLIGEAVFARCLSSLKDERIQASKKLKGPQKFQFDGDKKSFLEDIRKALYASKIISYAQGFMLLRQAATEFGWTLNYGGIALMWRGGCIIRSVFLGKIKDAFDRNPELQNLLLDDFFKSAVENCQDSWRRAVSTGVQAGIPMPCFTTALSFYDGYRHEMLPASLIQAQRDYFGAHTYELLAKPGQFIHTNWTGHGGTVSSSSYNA
Assay: inhibition of human phosphogluconate dehydrogenase – biochemical, recombinant enzyme, NADPH absorbance, primary screen (AID 1159550;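 active means at least 20% inhibition of 6-phosphogluconate dehydrogenase activity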)
Conditions: recombinant 6PGD, NADPH absorbance 341 nm; at 10 µM; stronger effect = higher value
For `CN[C@@H](Cc1c[nH]c2ccccc12)C(=O)O`, the inhibition was 8.96% (inactive).
With `CCCCSP(=O)(SCCCC)SCCCC` the inhibition was 10.6% (inactive).
In the case of `CC(=O)OC1CCC2(C)C(=CCC3C4CCC(=O)C4(C)CCC32)C1` (stereo unspecified), the inhibition is reported as 2.3% (inactive).
With `CC1(C)C(O)CC(O)C2(C)C1CC(O)C1(C)C2CCC2(C)C(c3ccoc3)OC(=O)C3OC321` (stereo unspecified) the inhibition was -7.21% (inactive).
In the case of `NCC(CC(=O)O)c1ccc(Cl)s1` (stereo unspecified), the inhibition is reported as -3.23% (inactive).
In the case of `C=C(C)[C@H]1Cc2c(ccc3c(=O)c4c(oc23)COc2cc(OC)c(OC)cc2-4)O1`, the inhibition is reported as -6.24% (inactive).
With `CNC(=O)O/N=C(/C)SC` the inhibition was -23.1% (inactive).

Test system: Aerobactin synthetase IucA (Klebsiella pneumoniae, hypervirulent)
Assay: biochemical IucA inhibition screen of LOPAC library by absorbance (AID 1346212; call rule not given here;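 further: 100% = no compound wells and 0% = no enzyme wells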)
Conditions: IucA enzyme assay, absorbance (OD) readout; stronger effect = lower value; concentration not given here
With `C=CCN1CC[C@]23CCCC[C@H]2[C@H]1Cc1ccc(O)cc13` the remaining activity was 94.8% (inactive).
With `CN1C[C@H](CNC(=O)OCc2ccccc2)C[C@@H]2c3cccc4c3c(cn4C)C[C@H]21` the remaining activity was 130% (inactive).
With `COc1ccc2c(c1OC)C(=O)O[C@H]2[C@@H]1c2cc3c(cc2CCN1C)OCO3` the remaining activity was 110% (inactive).

Test system: not listed separately
Assay: viability loss with induced miR-34 in A549 – imaging, A549 dox-inducible miR-34, nuclei and caspase counts, primary screen (AID 1347080)
Conditions: A549 miR-34 inducible, Hoechst nuclei count, 48 h; stronger effect = lower value
For `COP(=S)(OC)Oc1ccc(Sc2ccc(OP(=S)(OC)OC)cc2)cc1`, the fold change was 0.838 (inactive).
In the case of `CN(C)C(=S)SSC(=S)N(C)C`, the fold change is reported as 0.701 (inactive).
In the case of `CN1C[C@H](CNC(=O)OCc2ccccc2)C[C@@H]2c3cccc4c3c(cn4C)C[C@H]21`, the fold change is reported as 0.705 (inactive) and 0.866 (inactive) and 0.969 (inactive).
With `COc1ccc2c(c1OC)C(=O)O[C@H]2[C@@H]1c2cc3c(cc2CCN1C)OCO3` the fold change was 0.977 (inactive).
For `c1ccc2c(c1)Sc1ccccc1N2CC1CN2CCC1CC2` (stereo unspecified), the fold change was 0.854 (inactive).

Same assay, conditions: A549 miR-34 inducible, Hoechst nuclei count, 48 h; measured here: relative caspase fold change +Dox/-Dox
`COP(=S)(OC)Oc1ccc(Sc2ccc(OP(=S)(OC)OC)cc2)cc1` showed a fold change of 1.68.
With `CN(C)C(=S)SSC(=S)N(C)C` the fold change was 4.9.
With `CN1C[C@H](CNC(=O)OCc2ccccc2)C[C@@H]2c3cccc4c3c(cn4C)C[C@H]21` the fold change was 1.05 and 1.44 and 0.756.
Compound `COc1ccc2c(c1OC)C(=O)O[C@H]2[C@@H]1c2cc3c(cc2CCN1C)OCO3` has a fold change of 1.1.
`c1ccc2c(c1)Sc1ccccc1N2CC1CN2CCC1CC2` (stereo unspecified) gave a fold change of 0.648.

Same assay, conditions: A549 miR-34 inducible, Hoechst nuclei count, 48 h; measured here: total cells with miR-34 induction; stronger effect = lower value
In the case of `COP(=S)(OC)Oc1ccc(Sc2ccc(OP(=S)(OC)OC)cc2)cc1`, the cell count is reported as 9320.
With `CN(C)C(=S)SSC(=S)N(C)C` the cell count was 7410.
With `CN1C[C@H](CNC(=O)OCc2ccccc2)C[C@@H]2c3cccc4c3c(cn4C)C[C@H]21` the cell count was 1820 and 6760 and 7430.
Compound `COc1ccc2c(c1OC)C(=O)O[C@H]2[C@@H]1c2cc3c(cc2CCN1C)OCO3` has a cell count of 10700.
With `c1ccc2c(c1)Sc1ccccc1N2CC1CN2CCC1CC2` (stereo unspecified) the cell count was 6390.

Same assay, conditions: A549 miR-34 inducible, Hoechst nuclei count, 48 h; measured here: total cells without miR-34 induction
`COP(=S)(OC)Oc1ccc(Sc2ccc(OP(=S)(OC)OC)cc2)cc1` showed a cell count of 11100.
`CN(C)C(=S)SSC(=S)N(C)C` showed a cell count of 10600.
In the case of `CN1C[C@H](CNC(=O)OCc2ccccc2)C[C@@H]2c3cccc4c3c(cn4C)C[C@H]21`, the cell count is reported as 2580 and 7810 and 7670.
`COc1ccc2c(c1OC)C(=O)O[C@H]2[C@@H]1c2cc3c(cc2CCN1C)OCO3` gave a cell count of 10900.
`c1ccc2c(c1)Sc1ccccc1N2CC1CN2CCC1CC2` (stereo unspecified) showed a cell count of 7490.

Biological target: Mitogen-activated protein kinase 7 (Homo sapiens) (UniProt Q13164)
Sequence (Q13164 whole entry, looked up, the tested form may be a part): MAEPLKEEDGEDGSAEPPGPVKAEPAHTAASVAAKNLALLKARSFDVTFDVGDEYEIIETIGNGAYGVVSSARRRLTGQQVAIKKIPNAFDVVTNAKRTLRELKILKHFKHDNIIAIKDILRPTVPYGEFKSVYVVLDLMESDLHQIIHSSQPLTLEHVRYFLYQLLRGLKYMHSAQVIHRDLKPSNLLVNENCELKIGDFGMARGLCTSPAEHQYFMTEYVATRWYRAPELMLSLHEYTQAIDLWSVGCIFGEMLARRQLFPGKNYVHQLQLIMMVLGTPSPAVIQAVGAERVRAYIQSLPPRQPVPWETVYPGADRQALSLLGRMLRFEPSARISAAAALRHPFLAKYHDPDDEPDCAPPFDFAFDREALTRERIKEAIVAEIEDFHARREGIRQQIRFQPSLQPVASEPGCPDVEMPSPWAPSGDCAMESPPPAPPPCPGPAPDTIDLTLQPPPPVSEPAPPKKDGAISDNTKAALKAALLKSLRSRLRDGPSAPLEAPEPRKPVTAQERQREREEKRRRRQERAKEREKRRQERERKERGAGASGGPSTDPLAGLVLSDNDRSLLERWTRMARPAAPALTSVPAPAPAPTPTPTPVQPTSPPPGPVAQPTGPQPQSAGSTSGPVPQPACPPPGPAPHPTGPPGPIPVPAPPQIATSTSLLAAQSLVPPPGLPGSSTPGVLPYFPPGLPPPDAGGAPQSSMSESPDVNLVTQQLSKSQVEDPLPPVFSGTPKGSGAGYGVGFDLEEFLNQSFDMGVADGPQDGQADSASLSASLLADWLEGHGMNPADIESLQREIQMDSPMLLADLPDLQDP
Assay: Gal4-ERK5 driven luciferase induction – cell-based, HTS, primary screen (AID 1508626;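 active means luciferase signal above three times the same-plate solvent-only control wells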;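 further: luciferase driven by Gal4-ERK5 fusion binding five Gal4 sites before minimal TATA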)
Conditions: HeLa Gal4-ERK5 transactivation, 18 h, at 5 µM, stronger effect = higher value
With `COP(=S)(OC)Oc1ccc(Sc2ccc(OP(=S)(OC)OC)cc2)cc1` the luciferase signal was 80 AU (inactive).
In the case of `CN(C)C(=S)SSC(=S)N(C)C`, the luciferase signal is reported as 64 AU (inactive).
With `CN1C[C@H](CNC(=O)OCc2ccccc2)C[C@@H]2c3cccc4c3c(cn4C)C[C@H]21` the luciferase signal was 40 AU (inactive).

Test system: not listed separately
Assay: galactose survival enhancers in mitochondrial complex I cybrids – cell-based, galactose medium, ATP luminescence, primary screen (AID 1645843;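 active means z-score of at least 1.8 in each of two replicates, scored against plate mean and spread of sample wells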;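 further: positive z means more ATP and so rescue of galactose-driven cybrid death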)
Conditions: complex I mutant cybrid cells, 72 h, stronger effect = higher value
In the case of `CN1C[C@H](CNC(=O)OCc2ccccc2)C[C@@H]2c3cccc4c3c(cn4C)C[C@H]21`, the z-score is reported as -1.27 (inactive) and -0.62 (inactive).
With `COc1ccc2c(c1OC)C(=O)O[C@H]2[C@@H]1c2cc3c(cc2CCN1C)OCO3` the z-score was 0.055 (inactive).
With `c1ccc2c(c1)Sc1ccccc1N2CC1CN2CCC1CC2` (stereo unspecified) the z-score was -2.58 (inactive).
